Assay results published in PubChem BioAssay (NCATS).
Values joined by “and” are separate entries in the source; they are usually repeats but may differ in a detail not shown here. Equal values may be shown once. Records with an inconclusive call do not appear. Active and inactive are the calls of the source. Calls follow the shape of the dose curve; as a rule, active = well fitted curve in the direction sought with a large enough effect; inconclusive = small, poorly fitted or top-dose-only effect, or another doubt; inactive = no such curve, though single readings can be large; an effect the other way counts as inactive or inconclusive.

Key:
MCC-13 = assay: qHTS assay to identify novel small-molecules to repurpose for Merkel cell carcinoma treatment (AID 1296009); settings: MCC and control cell lines, CellTiter-Glo viability, 72 h; series mostly up to 46 µM; also: nearly all actives have a fitted effect of over 60% in size
Procedure, shortened: (§1)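 Cells were treated for 72 hr at 37 degree celsius with compounds in 8- or 11-point dose response. Viability was read by CellTiter-Glo luminescence, normalized to no-cell (cytotoxicity) and DMSO controls.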

MCC-26 = assay: as above; settings: MCC and control cell lines, CellTiter-Glo viability, 72 h; series mostly up to 46 µM
Procedure, shortened: as §1

MKL-1 = assay: as above; settings: MCC and control cell lines, CellTiter-Glo viability, 72 h; series mostly up to 46 µM
Procedure, shortened: as §1

MKL-2 = assay: as above; settings: MCC and control cell lines, CellTiter-Glo viability, 72 h; series mostly up to 46 µM
Procedure, shortened: as §1

NIH3T3 = assay: as above; settings: MCC and control cell lines, CellTiter-Glo viability, 72 h; at 44.8 µM (top of the series) unless noted
Procedure, shortened: as §1

UISO = assay: as above; settings: MCC and control cell lines, CellTiter-Glo viability, 72 h; series mostly up to 46 µM
Procedure, shortened: as §1

WaGa = assay: as above; settings: MCC and control cell lines, CellTiter-Glo viability, 72 h; series mostly up to 46 µM
Procedure, shortened: as §1

C33A = assay: Primary qHTS to identify gynecologic anti-cancer compounds using libraries of approved drugs and bioactive compounds (AID 1345084); settings: Gynecologic cancer cell panel viability, ATPlite luminescence, 48 h; series mostly up to 57.5 µM; also: nearly all actives have a fitted effect of over 55% in size
Procedure, shortened: (§2)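 Cell viability after 48 h drug treatment, ATPlite luminescence readout; five doses.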

CAOV3 = assay: as above; settings: Gynecologic cancer cell panel viability, ATPlite luminescence, 48 h; series mostly up to 57.5 µM
Procedure, shortened: as §2

CASKI = assay: as above; settings: Gynecologic cancer cell panel viability, ATPlite luminescence, 48 h; series mostly up to 57.5 µM
Procedure, shortened: as §2

Es-2 = assay: as above; settings: Gynecologic cancer cell panel viability, ATPlite luminescence, 48 h; series mostly up to 57.5 µM
Procedure, shortened: as §2

HeLa = assay: as above; settings: Gynecologic cancer cell panel viability, ATPlite luminescence, 48 h; series mostly up to 57.5 µM
Procedure, shortened: as §2

Hek293T = assay: as above; settings: Gynecologic cancer cell panel viability, ATPlite luminescence, 48 h, control line for the selectivity index; series mostly up to 57.5 µM
Procedure, shortened: as §2

JEG-3 = assay: as above; settings: Gynecologic cancer cell panel viability, ATPlite luminescence, 48 h; series mostly up to 57.5 µM
Procedure, shortened: as §2

OV90 = assay: as above; settings: Gynecologic cancer cell panel viability, ATPlite luminescence, 48 h; series mostly up to 57.5 µM
Procedure, shortened: as §2

PA-1 = assay: as above; settings: Gynecologic cancer cell panel viability, ATPlite luminescence, 48 h; series mostly up to 57.5 µM
Procedure, shortened: as §2

SKOV3 = assay: as above; settings: Gynecologic cancer cell panel viability, ATPlite luminescence, 48 h; series mostly up to 57.5 µM
Procedure, shortened: as §2

Tov-21-G = assay: as above; settings: Gynecologic cancer cell panel viability, ATPlite luminescence, 48 h; series mostly up to 57.5 µM
Procedure, shortened: as §2

Tov112D = assay: as above; settings: Gynecologic cancer cell panel viability, ATPlite luminescence, 48 h; series mostly up to 57.5 µM
Procedure, shortened: as §2

[1] = Drug repurposing screens with cells derived from glioblastoma tumor samples (AID 1345199); settings: GBM patient neurospheres viability, ATP luminescence, 48 h; also: nearly all actives have a fitted effect of over 40% in size; also: potency is read from the fitted curve at half-maximal effect
Procedure, shortened: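 Four patient lines of CD133+ GBM neurospheres were screened at several concentrations; hits were retested in those lines plus three slower-growing GBM lines, using 48-hour treatment and ATP-based viability.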

[2] = at 45.9 µM (top of the series), tumour line B
[3] = at 45.9 µM (top of the series), tumour line D
[4] = at 46.1 µM (top of the series), tumour line C
[5] = at 20 µM (top of the series), tumour line C
[6] = at 21.2 µM (top of the series), tumour line B
[7] = at 21.2 µM (top of the series), tumour line D
[8] = at 21.3 µM (top of the series), tumour line A
% is scaled to controls: 0 for no effect and ±100 for the full control effect.

OC[C@H]1O[C@H](O[C@]2(CCl)O[C@H](CCl)[C@@H](O)[C@@H]2O)[C@H](O)[C@@H](O)[C@H]1Cl
inactive: Potency (MCC-13) | Potency (MCC-26) | Potency (MKL-1) | Potency (MKL-2) | outcome (NIH3T3) | Potency (UISO) | Potency (WaGa) | Potency (C33A) | Potency (CAOV3) | Potency (CASKI) | Potency (Es-2) | Potency (HeLa) | Potency (Hek293T) | Potency (JEG-3) | Potency (OV90) | Potency (PA-1) | Potency (SKOV3) | Potency (Tov-21-G) | Potency (Tov112D)

CC1(C)OC[C@@H](COC(=O)CCc2ccc(OC[C@@H](O)CNCCNC(=O)N3CCOCC3)cc2)O1
inactive: Potency (MCC-13) | Potency (MCC-26) | Potency (MKL-1) | Potency (MKL-2) | Potency (UISO) | Potency (WaGa) | Potency (C33A) | Potency (CAOV3) | Potency (CASKI) | Potency (Es-2) | Potency (HeLa) | Potency (Hek293T) | Potency (JEG-3) | Potency (OV90) | Potency (PA-1) | Potency (SKOV3) | Potency (Tov-21-G) | Potency (Tov112D) | activity, negative = cell killing [1, 2] -1.97% and -1.33% | activity, negative = cell killing [1, 3] -8.36% and -5.13% | activity, negative = cell killing [1, 4] 1.06% and -5.37%

COc1ccc(C2C(=O)c3ccccc3C2=O)cc1
inactive: Potency (MCC-13) | Potency (MCC-26) | Potency (MKL-1) | Potency (MKL-2) | outcome (NIH3T3) | Potency (UISO) | Potency (WaGa) | Potency (C33A) | Potency (CAOV3) | Potency (CASKI) | Potency (Es-2) | Potency (HeLa) | Potency (Hek293T) | Potency (JEG-3) | Potency (OV90) | Potency (PA-1) | Potency (SKOV3) | Potency (Tov-21-G) | Potency (Tov112D) | activity, negative = cell killing [1, 2] -10.6% | activity, negative = cell killing [1, 3] -14.2% | activity, negative = cell killing [1, 4] -5.24%

Cc1cc(O)c(C(C)C)cc1Cl
inactive: Potency (MCC-13) | Potency (MCC-26) | Potency (MKL-1) | Potency (MKL-2) | Potency (UISO) | Potency (WaGa) | Potency (C33A) | Potency (CAOV3) | Potency (CASKI) | Potency (Es-2) | Potency (HeLa) | Potency (Hek293T) | Potency (JEG-3) | Potency (OV90) | Potency (PA-1) | Potency (SKOV3) | Potency (Tov-21-G) | Potency (Tov112D) | activity, negative = cell killing [1, 2] -5.69% | activity, negative = cell killing [1, 3] -7.04% | activity, negative = cell killing [1, 4] 8.96%

CCOC(=O)c1cccc(N)c1
inactive: Potency (MCC-13) | Potency (MCC-26) | Potency (MKL-1) | Potency (MKL-2) | Potency (UISO) | Potency (WaGa) | Potency (C33A) | Potency (CAOV3) | Potency (CASKI) | Potency (Es-2) | Potency (HeLa) | Potency (Hek293T) | Potency (JEG-3) | Potency (OV90) | Potency (PA-1) | Potency (SKOV3) | Potency (Tov-21-G) | Potency (Tov112D) | activity, negative = cell killing [1, 2] -17.6% | activity, negative = cell killing [1, 3] 2.11% | activity, negative = cell killing [1, 4] -0.117%

Cc1nc2n(c(=O)c1CCN1CCC(c3noc4cc(F)ccc34)CC1)CCC[C@H]2O
inactive: Potency (MCC-13) | Potency (MCC-26) | Potency (MKL-1) | Potency (MKL-2) | outcome (NIH3T3) inactive [at 17.4 µM] | Potency (UISO) | Potency (WaGa) | Potency (C33A) | Potency (CASKI) | Potency (Es-2) | Potency (HeLa) | Potency (Hek293T) | Potency (JEG-3) | Potency (OV90) | Potency (PA-1) | Potency (SKOV3) | Potency (Tov-21-G) | Potency (Tov112D) | activity, negative = cell killing [1, 2] -11% | activity, negative = cell killing [1, 3] -35.1% | activity, negative = cell killing [1, 4] -8.74%
active: Potency ([1]; tumour line A) 15.8 µM

O=C(O)CNC(=O)c1ccccc1
inactive: Potency (MCC-13) | Potency (MCC-26) | Potency (MKL-1) | Potency (MKL-2) | outcome (NIH3T3) | Potency (UISO) | Potency (WaGa) | Potency (C33A) | Potency (CAOV3) | Potency (CASKI) | Potency (Es-2) | Potency (HeLa) | Potency (Hek293T) | Potency (JEG-3) | Potency (OV90) | Potency (PA-1) | Potency (SKOV3) | Potency (Tov-21-G) | Potency (Tov112D) | activity, negative = cell killing [1, 2] -9.91% | activity, negative = cell killing [1, 3] -0.469% | activity, negative = cell killing ([1]; at 46 µM (top of the series), tumour line A) 3.77% | activity, negative = cell killing [1, 4] -1.09%

NC(=O)c1cc[n+](CC2=C(C(=O)[O-])N3C(=O)[C@@H](NC(=O)Cc4cccs4)[C@H]3SC2)cc1
inactive: Potency (MCC-13) | Potency (MCC-26) | Potency (MKL-1) | Potency (MKL-2) | outcome (NIH3T3) | Potency (UISO) | Potency (WaGa) | Potency (C33A) | Potency (CAOV3) | Potency (CASKI) | Potency (Es-2) | Potency (HeLa) | Potency (Hek293T) | Potency (JEG-3) | Potency (OV90) | Potency (PA-1) | Potency (SKOV3) | Potency (Tov-21-G) | Potency (Tov112D) | activity, negative = cell killing [1, 5] -2.18% | activity, negative = cell killing [1, 6] -10.7% | activity, negative = cell killing [1, 7] -13.1% | activity, negative = cell killing [1, 8] -27.6%

CC(C)(C(=O)c1cccnc1)c1cccnc1
inactive: Potency (MCC-13) | Potency (MCC-26) | Potency (MKL-1) | Potency (MKL-2) | outcome (NIH3T3) | Potency (UISO) | Potency (WaGa) | Potency (C33A) | Potency (CAOV3) | Potency (CASKI) | Potency (Es-2) | Potency (HeLa) | Potency (Hek293T) | Potency (OV90) | Potency (PA-1) | Potency (SKOV3) | Potency (Tov-21-G) | Potency (Tov112D) | activity, negative = cell killing [1, 5] -7.19% | activity, negative = cell killing [1, 6] -14.8% | activity, negative = cell killing [1, 7] -8.11% | activity, negative = cell killing [1, 8] -19.8%
